In all, about 5,500 compounds went through this assay and about 2,000 (36%) were called active. Not shown: some 18% with an inconclusive outcome. No stated cut-off is given here; in the data, active means normalized growth mostly below about 0.91 (no sharp cut-off); inconclusive means no clear call, values can overlap the other calls; inactive means mostly above about 0.92. Some of the results follow.
Assay: chemical genetic growth profiling, strain panel (AID 1159580);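 further: tested at 20 µM; growth read once vehicle control cultures reached saturation at 30 °C; 1 = growth at the plate median or of vehicle wells; lower values mean less growth of the strain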
Settings: growth OD

Measured: normalized growth

CC[C@@H](CO)NC(=O)[C@@H]1C=C2c3cccc4[nH]cc(c34)C[C@H]2N(C)C1
inactive: S. cerevisiae deletion strains, locus YKL009W, strain mrt4, active compounds read low 0.999 | S. cerevisiae deletion strains, locus YKL068W, active compounds read low 0.996 | S. cerevisiae deletion strains, locus YKL085W, strain MDH1 (second series), active compounds read low 1.02 | S. cerevisiae deletion strains, locus YKL085W, strain MDH1, active compounds read low 1.02 | S. cerevisiae deletion strains, locus YKL160W, strain elf1, active compounds read low 0.982 | S. cerevisiae deletion strains, locus YKL190W, strain CNB1, active compounds read low 0.997 | S. cerevisiae deletion strains, locus YKR001C, strain vps1, active compounds read low 0.947 | S. cerevisiae deletion strains, locus YKR026C, strain gcn3, active compounds read low 1 | S. cerevisiae deletion strains, locus YKR091W, strain srl3, active compounds read low 0.997 | S. cerevisiae deletion strains, locus YLL001W, strain dnm1, active compounds read low 0.982 | S. cerevisiae deletion strains, locus YLL026W, active compounds read low 0.986 | S. cerevisiae deletion strains, locus YLL041C, strain sdh2, active compounds read low 1 | S. cerevisiae deletion strains, locus YLR027C, strain aat2, active compounds read low 0.993 | S. cerevisiae deletion strains, locus YLR039C, strain RIC1, active compounds read low 1.04 | S. cerevisiae deletion strains, locus YLR058C, strain SHM2, active compounds read low 0.989 | S. cerevisiae deletion strains, locus YLR102C, strain apc9, active compounds read low 0.985 | S. cerevisiae deletion strains, locus YLR113W, strain HOG1, active compounds read low 1.03 | S. cerevisiae deletion strains, locus YLR221C, strain rsa3, active compounds read low 0.999 | S. cerevisiae deletion strains, locus YLR258W, strain gsy2, active compounds read low 1 | S. cerevisiae deletion strains, locus YLR262C, strain YPT6 (second series), active compounds read low 0.991 | S. cerevisiae deletion strains, locus YLR262C, strain YPT6, active compounds read low 1.06 | S. cerevisiae deletion strains, locus YLR268W, strain sec22, active compounds read low 0.985 | S. cerevisiae deletion strains, locus YLR320W, strain mms22, active compounds read low 0.98 | S. cerevisiae deletion strains, locus YLR330W, strain CHS5, active compounds read low 0.992 | S. cerevisiae deletion strains, locus YLR342W, strain FKS1 (second series), active compounds read low 0.983 | S. cerevisiae deletion strains, locus YLR342W, strain FKS1, active compounds read low 0.982 | S. cerevisiae deletion strains, locus YLR357W, strain rsc2, active compounds read low 0.978 | S. cerevisiae deletion strains, locus YLR370C, strain arc18, active compounds read low 1 | S. cerevisiae deletion strains, locus YLR371W, strain rom2, active compounds read low 0.986 | S. cerevisiae deletion strains, locus YLR384C, strain iki3, active compounds read low 0.997 | S. cerevisiae deletion strains, locus YLR418C, strain cdc73, active compounds read low 0.926 | S. cerevisiae deletion strains, locus YML016C, strain PPZ1, active compounds read low 0.978 | S. cerevisiae deletion strains, locus YML032C, strain rad52, active compounds read low 0.971 | S. cerevisiae deletion strains, locus YML120C, strain ndi1, active compounds read low 1.01 | S. cerevisiae deletion strains, locus YML124C, strain tub3, active compounds read low 0.987 | S. cerevisiae deletion strains, locus YMR058W, strain fet3, active compounds read low 0.99 | S. cerevisiae deletion strains, locus YMR078C, strain ctf18, active compounds read low 0.996 | S. cerevisiae deletion strains, locus YMR125W, strain sto1, active compounds read low 1.01 | S. cerevisiae deletion strains, locus YMR129W, active compounds read low 1 | S. cerevisiae deletion strains, locus YMR205C, strain PFK2, active compounds read low 0.993 | S. cerevisiae deletion strains, locus YMR223W, strain ubp8, active compounds read low 0.961 | S. cerevisiae deletion strains, locus YMR231W, strain pep5, active compounds read low 0.992 | S. cerevisiae deletion strains, locus YMR263W, strain SAP30, active compounds read low 1.01 | S. cerevisiae deletion strains, locus YMR307W, strain GAS1, active compounds read low 0.972 | S. cerevisiae deletion strains, locus YNL067W, strain RPL9B, active compounds read low 1.04 | S. cerevisiae deletion strains, locus YNL071W, strain lat1, active compounds read low 1 | S. cerevisiae deletion strains, locus YNL128W, strain TEP1, active compounds read low 1.01 | S. cerevisiae deletion strains, locus YNL153C, strain GIM3, active compounds read low 1.02 | S. cerevisiae deletion strains, locus YNL183C, strain NPR1, active compounds read low 0.978 | S. cerevisiae deletion strains, locus YNL209W, strain ssb2, active compounds read low 1 | S. cerevisiae deletion strains, locus YNL233W, strain BNI4, active compounds read low 0.983 | S. cerevisiae deletion strains, locus YNL248C, strain rpa49, active compounds read low 1 | S. cerevisiae deletion strains, locus YNL250W, strain rad50, active compounds read low 0.978 | S. cerevisiae deletion strains, locus YNL271C, strain bni1, active compounds read low 0.981 | S. cerevisiae deletion strains, locus YNL298W, strain CLA4, active compounds read low 0.999 | S. cerevisiae deletion strains, locus YNL307C, strain MCK1, active compounds read low 0.973 | S. cerevisiae deletion strains, locus YNL322C, strain KRE1 (second series), active compounds read low 0.993 | S. cerevisiae deletion strains, locus YNL322C, strain KRE1, active compounds read low 0.997 | S. cerevisiae deletion strains, locus YNR049C, strain mso1, active compounds read low 0.999 | S. cerevisiae deletion strains, locus YNR052C, strain pop2, active compounds read low 0.996 | S. cerevisiae deletion strains, locus YOL006C, strain TOP1, active compounds read low 1.03 | S. cerevisiae deletion strains, locus YOL012C, strain htz1 0.998 | S. cerevisiae deletion strains, locus YOL147C, strain pex11, active compounds read low 0.994 | S. cerevisiae deletion strains, locus YOR001W, strain rrp6, active compounds read low 0.992 | S. cerevisiae deletion strains, locus YOR061W, strain CKA2, active compounds read low 0.991 | S. cerevisiae deletion strains, locus YOR069W, strain VPS5, active compounds read low 0.986 | S. cerevisiae deletion strains, locus YOR070C, strain gyp1, active compounds read low 1 | S. cerevisiae deletion strains, locus YOR080W, strain dia2, active compounds read low 0.994 | S. cerevisiae deletion strains, locus YOR083W, strain WHI5, active compounds read low 0.963 | S. cerevisiae deletion strains, locus YOR106W, strain vam3, active compounds read low 0.993 | S. cerevisiae deletion strains, locus YOR136W, strain idh2, active compounds read low 0.986 | S. cerevisiae deletion strains, locus YOR144C, strain elg1, active compounds read low 0.984 | S. cerevisiae deletion strains, locus YOR184W, strain ser1, active compounds read low 0.966 | S. cerevisiae deletion strains, locus YOR231W, strain MKK1, active compounds read low 1.03 | S. cerevisiae deletion strains, locus YOR265W, strain rbl2, active compounds read low 1.01 | S. cerevisiae deletion strains, locus YOR270C, strain vph1, active compounds read low 1.03 | S. cerevisiae deletion strains, locus YOR290C, strain snf2, active compounds read low 1 | S. cerevisiae deletion strains, locus YOR316C, strain cot1, active compounds read low 0.987 | S. cerevisiae deletion strains, locus YPL051W, strain arl3, active compounds read low 0.992 | S. cerevisiae deletion strains, locus YPL055C, strain LGE1, active compounds read low 1.07 | S. cerevisiae deletion strains, locus YPL078C, strain atp4, active compounds read low 0.98 | S. cerevisiae deletion strains, locus YPL106C, strain sse1, active compounds read low 0.981 | S. cerevisiae deletion strains, locus YPL240C, strain hsp82, active compounds read low 0.995 | S. cerevisiae deletion strains, locus YPL241C, strain CIN2, active compounds read low 0.997 | S. cerevisiae deletion strains, locus YPL256C, strain CLN2, active compounds read low 1.1 | S. cerevisiae deletion strains, locus YPR119W, strain clb2, active compounds read low 0.989 | S. cerevisiae deletion strains, locus YPR141C, strain kar3, active compounds read low 0.992 | S. cerevisiae deletion strains, locus YPR163C, strain tif3, active compounds read low 0.987 | S. cerevisiae deletion strains, locus YPR167C, strain met16, active compounds read low 0.987 | S. cerevisiae deletion strains, strain wtn01, active compounds read low 0.975 | S. cerevisiae strains, strain wild type, active compounds read low 0.982

From PubChem BioAssay AID1159580 (chemical genetic matrix, 2015)
